The other results are listed elsewhere or left out. Unmarked numbers belong to inactive results. Activity calls are given as the source filed them.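 How the source made its calls: active means inhibition at or below a set negative limit, negative inhibition meaning the enzyme was activated; inactive means the rest.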
Target: Hexokinase HKDC1 (Homo sapiens) (UniProt Q2TB90)
Assay: compounds raising human HKDC1 activity – biochemical, single concentration, confirmation (AID 504708)
Details: recombinant HKDC1, G6PDH/diaphorase resazurin fluorescence; at 20 µM; stronger effect = lower value

Chain of Hexokinase HKDC1 (Homo sapiens) (Q2TB90 whole entry, looked up): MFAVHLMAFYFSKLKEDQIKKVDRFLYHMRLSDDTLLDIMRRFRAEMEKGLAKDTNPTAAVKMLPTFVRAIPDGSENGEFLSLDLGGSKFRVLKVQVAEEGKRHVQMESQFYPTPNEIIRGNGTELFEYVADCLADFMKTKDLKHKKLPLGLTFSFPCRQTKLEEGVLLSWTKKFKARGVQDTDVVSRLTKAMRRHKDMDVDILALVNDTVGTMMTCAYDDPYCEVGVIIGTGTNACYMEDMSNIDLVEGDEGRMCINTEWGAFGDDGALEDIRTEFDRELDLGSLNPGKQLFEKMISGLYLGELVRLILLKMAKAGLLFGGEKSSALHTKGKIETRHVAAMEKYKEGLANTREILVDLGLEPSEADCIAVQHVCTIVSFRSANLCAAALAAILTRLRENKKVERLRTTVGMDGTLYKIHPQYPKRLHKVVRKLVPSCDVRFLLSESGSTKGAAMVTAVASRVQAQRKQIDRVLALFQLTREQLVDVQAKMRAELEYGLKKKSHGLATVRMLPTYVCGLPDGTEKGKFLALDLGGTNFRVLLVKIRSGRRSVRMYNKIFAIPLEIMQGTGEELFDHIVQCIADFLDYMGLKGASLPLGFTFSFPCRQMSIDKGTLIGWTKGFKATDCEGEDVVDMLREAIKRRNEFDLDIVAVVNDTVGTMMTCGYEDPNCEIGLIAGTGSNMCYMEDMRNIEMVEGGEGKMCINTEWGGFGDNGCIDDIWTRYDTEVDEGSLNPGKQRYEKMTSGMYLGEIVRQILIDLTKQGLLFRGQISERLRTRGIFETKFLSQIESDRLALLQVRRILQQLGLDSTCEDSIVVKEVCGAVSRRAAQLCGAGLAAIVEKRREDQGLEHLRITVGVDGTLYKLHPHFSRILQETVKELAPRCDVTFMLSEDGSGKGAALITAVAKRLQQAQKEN

Compound | inhibition
CC(=O)OC1C2(CC3N4C(=O)C5(CO)SSC4(CC31O)C(=O)N5C)OC(C)C(C)(C)C2=O (configuration not stated) | -77% (active)
O=C1NC(=O)N(c2ccc(F)cc2)C(=O)/C1=C/c1ccc2c(c1)CCCN2Cc1ccccc1 | 1.36%

— PubChem BioAssay AID504708 (Sanford-Burnham Center for Chemical Genomics, 2011)
